High-throughput results deposited in PubChem by National Center for Advancing Translational Sciences (NCATS).
SARS PLpro yeast = SARS-CoV PLP inhibition in yeast; Potency, µM (series often up to 32.9 µM), for the others: top-dose activity, positive = growth rescue, most hits filed as activators; AID 485353; S. cerevisiae expressing SARS-CoV PLpro, growth rescue; 330,000 tested, 0.19% active; calls by dose curve; also: potency is read from the fitted curve at half-maximal effect; 0% is about no effect; nearly all actives have a fitted effect of over 55% in size
Shiga toxin inh = inhibitors of Shiga toxin in Vero cells; inhibition, % at 38.7 µM; AID 2315; Vero cells, Shiga toxin protein synthesis inhibition reporter; 290,000 tested, 9.2% active; in the data active = inhibition mostly above about 28%, no sharp cut-off; inactive = mostly below about 43%; also: 0% is about no effect
Cycloheximide cs = counter-screen for Shiga toxin inhibitors: cycloheximide protein synthesis inhibition | cell reporter, cycloheximide protein synthesis inhibition counterscreen | max response, % | 300,000 tested, 12% active; in the data active = max response mostly above about 13%, no sharp cut-off; inactive = mostly below about 14%; also: read at 38.3 µM for the half of the compounds with a filed dose; 0% is about no effect
LmPK inhibitor = blocks Leishmania mexicana pyruvate kinase activity; AID 1721; 290,000 tested, 0.37% active; Q27686; Potency, µM (highest dose often 57.5 µM), for inactives: at the highest dose activity change, negative = inhibition, most hits filed as inhibitors; purified LmPK, Kinase-Glo ATP luminescence, 1 h; also: potency is read from the fitted curve at half-maximal effect; % is scaled to controls: 0 for no effect and ±100 for the full control effect
Target sequence (Q27686 whole entry, looked up): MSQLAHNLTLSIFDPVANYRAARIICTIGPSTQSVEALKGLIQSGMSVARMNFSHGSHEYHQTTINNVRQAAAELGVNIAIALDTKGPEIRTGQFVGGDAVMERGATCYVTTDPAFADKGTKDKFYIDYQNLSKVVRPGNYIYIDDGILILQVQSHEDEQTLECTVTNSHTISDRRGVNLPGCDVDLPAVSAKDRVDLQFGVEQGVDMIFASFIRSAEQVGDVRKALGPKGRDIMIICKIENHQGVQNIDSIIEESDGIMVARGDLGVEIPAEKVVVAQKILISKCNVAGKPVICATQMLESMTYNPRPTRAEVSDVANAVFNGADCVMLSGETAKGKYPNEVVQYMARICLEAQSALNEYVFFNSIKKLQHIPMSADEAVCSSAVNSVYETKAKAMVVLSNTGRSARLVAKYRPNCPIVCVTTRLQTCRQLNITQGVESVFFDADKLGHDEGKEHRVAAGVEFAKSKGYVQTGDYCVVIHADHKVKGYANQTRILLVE
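Purified LmPK (0.1 nM) converted ADP (0.1 mM) to ATP with PEP (0.5 mM) in imidazole buffer pH 7.2 with KCl and MgCl2, 1 h at room temperature. ATP was read by Kinase-Glo luminescence; data normalized to uninhibited and no-enzyme controls.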
TbPYK inhibitor = inhibitors of Trypanosoma brucei pyruvate kinase. TbPYK enzyme, Kinase-Glo Plus ATP luminescence, 45 min. 410,000 tested, 0.12% active. Q57TT1. Potency, µM (top dose mostly 76.8 µM), without a hit: at the top dose activity, negative = inhibition, hits mostly inhibitors; also: potency is read from the fitted curve at half-maximal effect; % is scaled to controls: 0 for no effect and ±100 for the full control effect; nearly all actives have a fitted effect of over 50% in size
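In this concentration-response screen, enzyme-free wells defined baseline while DMSO plates tracked drift. Each reaction combined TbPYK, substrate, compound and 130 uM ADP for 45 min at room temperature. Kinase-Glo Plus luminescence gave the signal.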
NS1 function inh = inhibitors of influenza NS1 protein function; Potency, µM (series often up to 46.1 µM), for inactives: top-dose activity, positive = more growth; 270,000 tested, 0.4% active; AID 2326; calls by dose curve; also: potency is read from the fitted curve at half-maximal effect; actives are rising curves; nearly all actives have a fitted effect of over 50% in size
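In this qHTS, NS1 from influenza A is expressed in budding yeast, where it slows growth. Cells are switched from glucose to 2% galactose medium (pH 6.0, -URA), treated with compound, and growth recovery is read at OD600.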
* hit, by the source's call; ? = inconclusive; · = not tested or not shown; + = active, no number; ! = not active in a repeat. Many of the other results were omitted from the sample, so hits are more common in it than they were. Unless noted, calls follow the shape of the dose curve; as a rule, active = well fitted curve in the direction sought with a large enough effect; inconclusive = small, poorly fitted or top-dose-only effect, or another doubt; inactive = no such curve, though single readings can be large; an effect the other way counts as inactive or inconclusive.

SMILES	SARS PLpro yeast	Shiga toxin inh	Cycloheximide cs	LmPK inhibitor	TbPYK inhibitor	NS1 function inh
Cc1ccc(NC(=O)c2ccco2)c([N+](=O)[O-])c1	-3%	107*	41*	1%	-6%	·
c1ccc(-c2noc(COc3ccc4c(c3)OCO4)n2)cc1	3%	55*	26*	4%	-11%	-28%
CCOc1ccc(NC(=O)c2ccc(OC)cc2)cc1	-3%	61*	43*	0%	2%	-10%
CC(C)c1ccc(NC(=O)Cn2c(=O)n(CC3CCC(C(=O)NCCc4ccccc4)CC3)c(=O)c3ccccc32)cc1 (centres undefined)	·	·	·	·	-4%	·
CCOC(=O)c1c(NC(=O)CSc2cn(CCNC(=O)c3c(F)cccc3F)c3ccccc23)sc2c1CCCC2	·	·	·	·	6%	·
NC(=O)c1cc([N+](=O)[O-])ccc1NCCc1ccccc1	-2%	1	+	7%	0%	-2%
c1ccc(C(c2ccccc2)c2ccn[nH]2)cc1	-1%	61*	19*	-6%	3%	4%
CCOCCCNC(=O)c1cccc(OC2CCN(S(C)(=O)=O)CC2)c1	4%	35*	30*	-2%	-1%	-22%
Cc1cccc(OCC(=O)Nc2ccc(N3CCN(C(=O)c4ccccc4)CC3)cc2)c1	14%	-8	1	-1%	-4%	25%
O=C(Nc1nccs1)c1cn(-c2ccccc2)nc1-c1ccncc1	0%	-13	1	-1%	5%	9%
CCOc1cc(C2/C(=C(/O)c3ccc(OC(C)C)cc3)C(=O)C(=O)N2CCCOC)ccc1O (centres undefined)	1%	87*	48*	-1%	-11%	19%
COc1ccc2c(=O)cc(-c3ccccc3F)oc2c1	-1%	54*	41*	0%	1%	-8%
O=C(Nc1ccccc1F)c1ccc(CSc2ccccc2)o1	-9%	63*	54*	0%	-6%	-51%
Cn1nnnc1SCC(=O)c1ccco1	4%	-6	19	3%	-6%	3%
O=c1[nH]c(N/N=C/c2cc3c(cc2[N+](=O)[O-])OCO3)nc2ccccc12	-2%	-2	2	0%	-4%	4%
Cn1c(C(=O)N2CCCC(C(=O)NCCCc3ccccc3)C2)cc2sccc21 (centres undefined)	7%	36	10	1%	?	-13%
C/C(=N\NS(=O)(=O)c1ccc(C(C)(C)C)cc1)c1ccccc1	-4%	2	6	4%	2%	-1%
COc1ccccc1NC(=O)CCCC(=O)OCC(=O)c1ccc(F)cc1	-2%	3	2	-1%	-14%	-15%
Cc1cccc(N2CCc3c2nc2ccccc2c3N)c1	2%	27*!	17*!	-2%	-3%	-23%
Cn1nc(C(=O)OCC(=O)NCc2ccc(Cl)cc2)c2ccccc2c1=O	-2%	·	·	·	-9%	·
Cc1noc(C)c1CSCC(=O)Nc1cc(S(=O)(=O)N2CCOCC2)ccc1OC(C)C	8%	·	·	·	0%	·
CN1N=C2c3ccccc3CCC2C1c1ccc(Cl)cc1 (centres undefined)	0%	72*	35*	1%	0%	0%
COc1cccc(N2C(=O)NC(=O)/C(=C/c3ccc4c5c(cccc35)CC4)C2=O)c1	-14%	12	15	3%	·	18%
Cc1c(O)ccc(/C=N/Nc2nc(-c3cccnc3)nc3ccccc23)c1O	-1%	49*	59*	1%	2%	3%
CC12CCC(=O)N1C(C(=O)Nc1ccc(Cl)c(S(=O)(=O)N3CCCCC3)c1)CS2 (centres undefined)	2%	·	·	·	-4%	·
O=C(NC(=O)N1CCN(c2ccc([N+](=O)[O-])cn2)CC1)c1c(Cl)cccc1Cl	1%	-11	5	2%	2%	4%
Cc1nn2c(=O)cc(COC(=O)c3cccs3)nc2s1	·	·	·	·	-13%	·
Cc1cc(C(=O)NC2CCCCC2)c(C)n1-c1ccc(F)cc1	-5%	77*	46*	-4%	3%	-7%
CC(=O)Nc1cccc(N/C=C(\C=O)c2nc3ccccc3o2)c1	8%	36*	29*	1%	1%	-8%
O=C(Nc1ccc2c(c1)OCO2)C1COc2ccccc2O1 (centres undefined)	-7%	107*	36*	-6%	-7%	-14%
